The values below come from PubChem BioAssay (EPA / NIEHS).

Some compounds were tested as several samples or in several runs, with calls that do not always agree. Calls of active or inactive are those of the source. Rule for the calls: active = hit-call score of the fitted dose curve at least 0.9, where 1 is the maximum; inactive = score below 0.9.

Tested on in one test: not listed separately
Nature of the test: ATG_SREBP_CIS: Attagene CIS-FACTORIAL HepG2 Assay for human Sterol Regulatory Element Binding (SREBP) (AID 2282962). The conditions noted are these: HepG2 Attagene cis-factorial SREBP reporter, mRNA; actives raise or lower the signal. Put shortly:
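Readout: fluorescent reporter-transcript peaks resolved by capillary electrophoresis after RT-PCR. Cells were human HepG2 carrying transfected cis-promoter reporter constructs, dosed for 24 h. Gain or loss of signal was fitted against DMSO controls.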
As for `CCCCOC(=O)[C@@H](C)Oc1ccc(Oc2ccc(C(F)(F)F)cn2)cc1`, the call was inactive.
On the same count and under the same terms, next, `CCC(O)=C1C(=O)CC(C(=O)O)CC1=O` (stereo not drawn): “inactive”; `CCCCOC(=O)C(C)Oc1ccc(Oc2ccc(C(F)(F)F)cn2)cc1` (stereo not drawn): “inactive”; `CCCCC(CC)CN1C(=O)C2C3C=CC(C3)C2C1=O` (stereo not drawn): “inactive”.
On to `C[C@]12CC[C@@H]3c4ccc(O)cc4C[C@@H](CCCCCCCCCS(=O)CCCC(F)(F)C(F)(F)F)[C@H]3[C@@H]1CC[C@@H]2O` (stereo partly drawn), for which the outcome was inactive.
For `N#CSCSc1nc2ccccc2s1`, the compound was called inactive.
Same read-out and setting: the entry for `CCOC(=O)COc1cc(-n2ncc(C(F)(F)F)c(C)c2=O)c(F)cc1Cl` is “inactive”; for `C#C[C@]1(O)CC[C@H]2[C@@H]3CCC4=CC(=O)CC[C@@H]4[C@H]3CC[C@@]21CC` it is “inactive”; for `CCCN(CCC)c1c([N+](=O)[O-])cc(C(F)(F)F)c(N)c1[N+](=O)[O-]` it is “inactive”.
Take `c1ccc2[nH]c(-c3cscn3)nc2c1`: the result was inactive.
Still for that read-out and setting: the entry for `COC(=O)c1ccc(CNS(C)(=O)=O)cc1S(=O)(=O)NC(=O)Nc1nc(OC)cc(OC)n1` is “inactive”; for `COC(=O)c1c(Cl)nn(C)c1S(=O)(=O)NC(=O)Nc1nc(OC)cc(OC)n1` it is “inactive”.

In the next test the target is Signal transducer and activator of transcription 3 (Homo sapiens) (UniProt P40763). As to the kind of experiment: ATG_STAT3_CIS: Attagene CIS-FACTORIAL HepG2 Assay for human Signal Transducer and Activator of Transcription 3 (STAT3) (AID 2282963). The conditions noted are these: HepG2, Attagene cis-factorial STAT3 reporter transcription; actives raise or lower the signal. An outline of the steps: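 Readout is reporter transcript quantified by RT-PCR and capillary electrophoresis, with 6-FAM primer extension and HpaI digestion. Total RNA is taken 24 h after dosing transiently transfected HepG2 carrying cis-regulated reporter units. Bidirectional fit against DMSO.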
Sequence of Signal transducer and activator of transcription 3 (Homo sapiens) (P40763 whole entry, looked up): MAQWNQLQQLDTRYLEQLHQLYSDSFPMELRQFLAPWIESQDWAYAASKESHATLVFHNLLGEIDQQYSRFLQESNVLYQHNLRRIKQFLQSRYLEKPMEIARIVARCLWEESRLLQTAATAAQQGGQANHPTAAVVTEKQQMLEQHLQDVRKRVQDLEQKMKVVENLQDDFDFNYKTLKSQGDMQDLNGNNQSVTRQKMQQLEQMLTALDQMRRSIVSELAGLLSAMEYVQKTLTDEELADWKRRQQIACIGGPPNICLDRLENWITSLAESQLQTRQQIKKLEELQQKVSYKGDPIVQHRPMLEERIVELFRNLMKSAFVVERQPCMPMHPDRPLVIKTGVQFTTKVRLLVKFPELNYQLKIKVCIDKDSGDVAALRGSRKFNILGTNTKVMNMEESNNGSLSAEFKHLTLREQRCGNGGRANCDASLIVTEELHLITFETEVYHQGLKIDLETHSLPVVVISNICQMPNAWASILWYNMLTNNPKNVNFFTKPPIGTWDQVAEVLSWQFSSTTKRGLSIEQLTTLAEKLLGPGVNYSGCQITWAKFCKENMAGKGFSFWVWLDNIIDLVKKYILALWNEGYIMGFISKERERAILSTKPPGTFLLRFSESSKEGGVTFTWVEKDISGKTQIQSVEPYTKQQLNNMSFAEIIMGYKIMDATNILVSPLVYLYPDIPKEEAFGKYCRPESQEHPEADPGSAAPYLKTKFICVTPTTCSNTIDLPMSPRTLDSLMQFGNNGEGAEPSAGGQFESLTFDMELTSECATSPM
With `CCCCOC(=O)[C@@H](C)Oc1ccc(Oc2ccc(C(F)(F)F)cn2)cc1`, the call was inactive.
For the compound `CCOC(=O)c1ccc(O)cc1`, the result was inactive.
Take `COC(=O)c1ccccc1S(=O)(=O)NC(=O)Nc1nc(OC(F)F)cc(OC(F)F)n1`: the compound was called inactive.
As for `COC(=O)c1cccc(C)c1S(=O)(=O)NC(=O)Nc1nc(OCC(F)(F)F)nc(N(C)C)n1`, the result was inactive.
Turning to `CCC(O)=C1C(=O)CC(C(=O)O)CC1=O` (stereo not drawn), the result was inactive.
Turning to `CCCCOC(=O)C(C)Oc1ccc(Oc2ccc(C(F)(F)F)cn2)cc1` (stereo not drawn), the result was inactive.
In the case of `COC(=O)CSc1cc(N=c2sc(=O)n3n2CCCC3)c(F)cc1Cl`, the outcome was inactive.
Same read-out and setting: the entry for `COc1nc(C)nc(NC(=O)NS(=O)(=O)c2ccccc2OCCCl)n1` is “inactive”.
In the case of `N[C@@H](Cc1cc(I)c(Oc2ccc(O)c(I)c2)c(I)c1)C(=O)O`, the call was inactive.
On to `CCCCC(CC)CN1C(=O)C2C3C=CC(C3)C2C1=O` (stereo not drawn), for which the outcome was inactive.
Take `C[C@]12CC[C@@H]3c4ccc(O)cc4C[C@@H](CCCCCCCCCS(=O)CCCC(F)(F)C(F)(F)F)[C@H]3[C@@H]1CC[C@@H]2O` (stereo partly drawn): the compound was called inactive.
For the compound `CC(C)CCCCCCc1ccc(O)cc1`, the result was inactive.
In the case of `O=C(c1ccc(O)cc1O)c1ccc(O)cc1O`, the call was inactive.
The same measure, in the same setting: the entry for `CN(C)C(=O)Nc1ccc(Cl)c(Cl)c1` is “inactive”.
The same measure, in the same setting: next, `COCCO`: “inactive”.
For the compound `N#CSCSc1nc2ccccc2s1`, the outcome was inactive.
Turning to `CCOC(=O)COc1cc(-n2ncc(C(F)(F)F)c(C)c2=O)c(F)cc1Cl`, the compound was called inactive.
With `C#C[C@]1(O)CC[C@H]2[C@@H]3CCC4=CC(=O)CC[C@@H]4[C@H]3CC[C@@]21CC`, the compound was called inactive.
Same read-out and setting: next, `CCCN(CCC)c1c([N+](=O)[O-])cc(C(F)(F)F)c(N)c1[N+](=O)[O-]`: “inactive”.
Same read-out and setting: the entry for `COC(=O)c1ccccc1C(=O)O` is “inactive”.
Regarding `C=CCOC(Cn1ccnc1)c1ccc(Cl)cc1Cl` (stereo not drawn), the result was inactive.
As to `CSC(=O)c1cccc2nnsc12`, the result was inactive.
One may read the AC50 as the midpoint of the concentration-response curve, whichever way the signal moves. Consider `CC(=O)S[C@@H]1CC2=CC(=O)CC[C@]2(C)[C@H]2CC[C@@]3(C)[C@@H](CC[C@@]34CCC(=O)O4)[C@H]12`, for which the AC50 is 178 µM (active) and the outcome was inactive.
For the compound `c1ccc2[nH]c(-c3cscn3)nc2c1`, the compound was classed as inactive.
Consider `C[C@]12C[C@H](O)[C@H]3[C@@H](CCC4=CC(=O)CC[C@@]43C)[C@@H]1CC[C@@H]2C(=O)CO`, for which the compound was called inactive.
Take `OB(O)O`: the compound was called inactive.
Consider `S=C(S)NCCNC(=S)S.[Mn+2].[S-]C([S-])=NCCN=C([S-])[S-].[Zn+2]`, for which the call was inactive.
As to `COC(=O)c1ccc(CNS(C)(=O)=O)cc1S(=O)(=O)NC(=O)Nc1nc(OC)cc(OC)n1`, the compound was classed as inactive.
In the case of `O=C(c1ccccc1)C1CCCCC1`, the outcome was inactive.
The same measure, in the same setting: next, `COC(=O)c1c(Cl)nn(C)c1S(=O)(=O)NC(=O)Nc1nc(OC)cc(OC)n1`: “inactive”.
